# This is a sample that favours compounds with a hit; in the whole collection about 7.3% have one here.
# FLuc modulator – qHTS profiling assay for firefly luciferase inhibitor/activator using purifed enzyme and Km concentrations of substrates (counterscreen for miR-21 project); Potency, µM (series often up to 57.5 µM), usual class: inhibitors; 360,000 tested, 6.9% active; purified FLuc, Km substrates, luminescence inhibition; Luciferin 4-monooxygenase (Photinus pyralis), P08659; further: nearly all actives have a fitted effect of over 55% in size
# Target sequence (P08659 whole entry, looked up): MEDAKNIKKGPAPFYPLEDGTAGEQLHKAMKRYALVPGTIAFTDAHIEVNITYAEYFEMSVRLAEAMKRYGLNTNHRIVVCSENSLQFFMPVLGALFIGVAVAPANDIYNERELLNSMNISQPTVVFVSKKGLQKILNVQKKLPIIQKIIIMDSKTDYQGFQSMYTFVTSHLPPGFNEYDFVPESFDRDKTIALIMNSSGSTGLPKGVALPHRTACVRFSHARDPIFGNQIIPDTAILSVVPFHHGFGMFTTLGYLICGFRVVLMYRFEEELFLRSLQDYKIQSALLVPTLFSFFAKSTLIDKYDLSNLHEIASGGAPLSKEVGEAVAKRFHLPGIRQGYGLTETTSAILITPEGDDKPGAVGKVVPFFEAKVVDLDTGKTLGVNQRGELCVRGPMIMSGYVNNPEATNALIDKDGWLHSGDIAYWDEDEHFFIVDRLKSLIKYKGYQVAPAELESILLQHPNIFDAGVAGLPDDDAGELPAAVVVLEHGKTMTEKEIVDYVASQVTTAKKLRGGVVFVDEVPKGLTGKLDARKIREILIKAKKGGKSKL
#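 Biochemical qHTS of compounds, final roughly 60 µM downward over six points, against 10 nM purified firefly luciferase using Km concentrations of substrates (10 uM D-luciferin, 10 uM ATP) in Tris acetate pH 7.5 buffer; luminescence output.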
# Rab9 promoter act – qHTS Assay for Rab9 Promoter Activators; 320,000 tested, 2.8% active; Huh7 Rab9 promoter-luciferase reporter, luminescence, 24 h; Potency, µM (series often up to 9.22 µM), usual class: activators; further: nearly all actives have a fitted effect of over 60% in size
#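 Huh7 cells stably carrying Rab9 promoter–luciferase reporter, plated 1500 cells/well, compound added after 2 h and incubated 24 h at 37 °C; luciferase luminescence then read after 10 min with detection reagent.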
# SMN2 splice up – qHTS Assay for Enhancers of SMN2 Splice Variant Expression. Potency, µM (titrated, usually from 46.1 µM), most hits filed as activators. HEK293 SMN2-luciferase splicing reporter, luminescence, 30-36 h. AID 1458, 2008. 210,000 tested, 2.8% active; further: nearly all actives have a fitted effect of over 55% in size
#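 HEK293 cells carry an SMN2 […]–luciferase reporter in which exon 7 inclusion puts luciferase in frame. Cells were plated 10-12 h before compound addition, then incubated 30-36 h at 37C. ONE-Glo luminescence was read; sodium butyrate at 4.5 mM final served as control.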
# NPC1 promoter act – qHTS Assay for NPC1 Promoter Activators; 320,000 tested, 2.4% active; AID 485313, 2010; Potency, µM (series often up to 9.22 µM), usual class: activators; Huh7 NPC1 promoter luciferase reporter, 24 h; further: nearly all actives have a fitted effect of over 60% in size
#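 Stable NPC1-promoter luciferase Huh7 line; cpd (DMSO) 24 h, 37 °C, 5% CO2; Amplite luciferase reagent 10 min RT; luminescence readout. qHTS format.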
# ELG1 genotoxic – qHTS screen for small molecules that induce genotoxicity in human embryonic kidney (HEK293T) cells expressing luciferase-tagged ELG1. HEK293T ELG1-luciferase reporter, luminescence, 16 h. Potency, µM (doses to about 46 µM), most hits filed as activators. 330,000 tested, 1.3% active. AID 504466, 2011; further: nearly all actives have a fitted effect of over 60% in size
#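 Genotoxic stress is detected as increased luminescence from luciferase-tagged ELG1 in HEK293T cells, measured with ONE-Glo after a 16 hr treatment at 37 °C.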
# uPA surface inh – qHTS for Inhibitors of Cell Surface uPA Generation; Potency, µM (titrated, usually from 38.3 µM), hits mostly inhibitors; 330,000 tested, 0.31% active; AID 540303, 2011; cell surface uPA generation assay, qHTS; active means well fitted inhibition curve with a large enough effect; inconclusive means small, poorly fitted or top-dose-only effect; inactive means no such curve, though single readings can be large or run the other way; tested in mouse RAW 264.7 cells; further: nearly all actives have a fitted effect of over 55% in size
# A number is an active result; n = inactive; u = inconclusive; x = no result given. Unless noted, the call rests on the fitted dose curve; in most records, active means well fitted curve in the direction sought with a large enough effect; inconclusive means small, poorly fitted or top-dose-only effect, or another doubt; inactive means no such curve, though single readings can be large; an effect the other way counts as inactive or inconclusive.
SMILES,FLuc modulator,Rab9 promoter act,SMN2 splice up,NPC1 promoter act,ELG1 genotoxic,uPA surface inh
COC(=O)Cc1[nH]n(-c2nc3ccccc3s2)c(=O)c1C(C)=O,9.5µM,n,n,n,u,n
CC1(S(=O)(=O)O)CC(=O)c2ccccc2C1=O (centres undefined),n,n,x,n,n,7.9µM
O=C(O)COc1ccccc1/C=N/NC(=O)c1ccc(F)cc1,9.5µM,n,n,n,n,n
CCOC(=O)C1(Cc2cccc(Cl)c2)CCCN(C(=O)CCOC)C1 (centres undefined),u,n,x,n,n,n
COc1ccccc1C(C)NCC(=O)Nc1ccccc1C(F)(F)F (centres undefined),n,n,4.5µM,n,n,n
O=C(NCCSCc1ccccc1)c1ccc(F)cc1,n,n,n,n,n,n
CCOc1ccc(NC(=O)CSc2oc(-c3ccc(F)cc3)nc2S(=O)(=O)c2ccc(C)cc2)cc1,n,x,n,x,x,x
Cc1ccc(Nc2nc(CSc3nnnn3C)cs2)cc1,3.4µM,2.8µM,11µM,3.5µM,u,n
CCOC(=O)c1cnc2c(-c3ccccc3)cnn2c1C,1.9µM,1.6µM,11µM,2.5µM,8.2µM,n
Cc1ccc(CN2CCN(C3CCN(C(=O)c4ccccc4)CC3)C(=O)C2=O)cc1,n,x,x,x,x,x
COc1ccc(OC(=O)c2cccnc2)cc1,u,n,n,n,n,n
CCS(=O)(=O)c1ccc(C=NNc2nc3ccccc3o2)cc1,x,x,x,x,x,n
CCCOc1ccc(NC(=O)CC2C(=O)N(c3cccc(OC)c3)C(=O)N2Cc2cccs2)cc1 (centres undefined),n,x,x,x,x,x
Cc1ccccc1C1C(=O)c2ccccc2C1=O,n,n,x,n,n,n
COc1cccc(CS(=O)(=O)c2nnnn2CC(C)C)c1,x,x,n,x,x,x
Nc1c(Cl)ncnc1N/N=C/c1ccc2ccccc2n1,4.8µM,u,n,u,u,n
CC(=O)Nc1ccc(Nc2cc(C)nc3c(-c4ccc(Cl)cc4)c(C)nn23)cc1,n,n,n,n,n,n
CC(C)(C)c1ccc(/C=C/C(=O)c2ccc(NC3=NCCCS3)cc2)cc1,15µM,n,n,n,n,n
CCCNC(=O)CSc1cn(CC(=O)N2CCCCCC2)c2ccccc12,n,x,x,x,x,x
O=C(Nc1cccnc1Cl)c1cc(-c2ccco2)on1,5.4µM,u,n,n,16µM,n
COCCNC(=O)COC(=O)c1cc(-c2ccc(OC)cc2)nc2ccccc12,10.7µM,n,u,n,n,n
Cc1ccc(C)n1-c1ccc(-c2ccn[nH]2)cc1,12µM,u,13µM,u,u,n
Cc1nnc2n(-c3ccccc3)c(=O)c3c4c(sc3n12)CC(C)CC4 (centres undefined),n,n,22µM,n,n,n
COc1ccc(C(=O)O)cc1N1C(=O)Nc2ccccc2N1O,n,n,n,n,n,n
CCCN(/C=N/c1sc2c(c1C#N)CCCCC2)CCC,19µM,n,n,n,n,n
SMILES,FLuc modulator,Rab9 promoter act,SMN2 splice up,NPC1 promoter act,ELG1 genotoxic,uPA surface inh
Cc1ccc(-c2noc(CSc3nnc(C)n3-c3ccc(C)cc3)n2)cc1,n,x,n,x,x,x
COc1ccccc1/C=C/C(=O)NCc1ccccn1,n,n,n,n,n,n
Clc1ccc(C2=Nn3c(nnc3-c3cc(-c4ccccc4)n[nH]3)SC2)cc1,n,n,n,n,n,x
O=C(O)c1ccc(-c2nc3scc(-c4ccccc4)c3c(=O)[nH]2)cc1,9.5µM,n,x,n,n,n
COc1ccc(C)cc1NC(=S)N1CCN(S(C)(=O)=O)CC1,n,n,n,n,n,n
Cc1ccc(-c2cc3ncc(C(=O)c4cc(Cl)c(C)cc4O)cn3n2)cc1,n,x,n,x,x,x
CN1CCN(c2ccc(NC(=O)c3ccc4ccccc4c3)cc2)CC1,1.9µM,0.56µM,x,0.32µM,1.8µM,n
CC(C)(C)c1ccc(OCc2ccc(C(=O)N3CCOCC3)o2)cc1,15µM,u,x,u,n,n
COC(=O)c1ccc(COc2ccc3c(c2)CCC3)o1,17µM,u,x,u,u,n
c1ccc(-c2cc(N3CCCCCC3)n[nH]2)cc1,21µM,u,u,u,16µM,x

# From PubChem BioAssay
